Activity calls are given as the source filed them.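 Rule for the calls: active = compounds whose dose response marks them as Clk4 kinase inhibitors with a measurable half-maximal potency; inactive = the rest.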

Chain of Dual specificity protein kinase CLK4 (Homo sapiens) (Q9HAZ1 whole entry, looked up, canonical isoform): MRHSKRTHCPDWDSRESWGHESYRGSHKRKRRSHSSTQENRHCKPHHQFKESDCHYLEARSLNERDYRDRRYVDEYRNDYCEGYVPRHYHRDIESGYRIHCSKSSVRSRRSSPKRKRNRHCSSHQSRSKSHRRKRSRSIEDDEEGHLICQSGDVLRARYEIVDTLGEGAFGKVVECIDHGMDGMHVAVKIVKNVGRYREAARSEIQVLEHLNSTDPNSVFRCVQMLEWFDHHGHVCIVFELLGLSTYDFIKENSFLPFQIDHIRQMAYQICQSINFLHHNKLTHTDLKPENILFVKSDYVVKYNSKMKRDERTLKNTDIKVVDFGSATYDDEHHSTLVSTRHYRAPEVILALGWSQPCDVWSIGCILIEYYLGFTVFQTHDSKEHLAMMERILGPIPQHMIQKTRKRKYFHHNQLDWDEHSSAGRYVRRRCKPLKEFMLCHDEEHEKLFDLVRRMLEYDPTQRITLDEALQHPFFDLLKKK

This assay has as its target Dual specificity protein kinase CLK4 (Homo sapiens) (UniProt Q9HAZ1). The assay can be described thus: Kinase Inhibition Profile Study on Inhibitors of CDC-like Kinase 4. The settings on record: Reaction Biology radiometric kinase assay, 10 uM ATP. The source says: NIH Molecular Libraries Probe Production Centers Network [MLPCN] NIH Chemical Genomics Center [NCGC] MLSCN Grant: 1R03MH084827-01 Assay Submitter (PI): Tom Misteli NCGC Assay Overview: Alternative splicing of pre-mRNAs plays a major role in the regulation of eukaryotic gene expression. Alternative splicing is now thought to be one of the primary reasons for the complexity of higher organisms leading to an average of three protein isoforms per gene. Aberrant splicing can lead to a number of diseases and is known to play a role in rare genetic diseases such as progeria syndrome. Hutchinson-Gilford Progeria Syndrome (HGPS) is a pediatric premature aging disease caused by a spontaneous mutation in the lamin A/C (LMNA) gene due to a single point mutation in the lamin A gene effecting 1 in 4 million people. To identify both specific splicing modulators of the lamin A gene as well as general splicing modulators, a cell-based HTS assay was developed using a minigene reporter system (AIDs, 1459 & 1487). […] The Clk family is part of the CMGC group of protein kinases which includes Dyrks and are essential kinases found in all eukaryotes. Clks have been implicated to play a role in the regulation of alternative splicing; while Dyrks, in particular over expression of Dyrk1A, has been linked to diseases as Down syndrome and Alzheimer disease. This AID summarizes the characterization of lead Clk4 inhibitors in a panel of these related kinases: Clk1, 2 & 3, DYRK1/DYRK1A, and DYRK1B. Potency against Clk4 was also confirmed in the panel.
All kinase reactions were performed using 10 uM ATP in the assay. 100% activity was taken from kinase reactions with DMSO alone (the vehicle used for compound stock solutions).
For `CC(C)(C)CNc1ncnc2ccc(-c3ccc4c(c3)OCO4)cc12`, the Potency is 70 nM (active). For the compound `c1csc(CNc2ncnc3ccc(-c4ccoc4)cc23)c1`, the Potency was 249 nM (active). The figure for `c1csc(CNc2ncnc3ccc(-c4ccc5c(c4)OCO5)cc23)c1` is 39 nM (active); for `Cc1nc(CNc2ncnc3ccc(-c4ccoc4)cc23)cs1` it is 340 nM (active). The figure for `COc1cccc(-c2ccc3ncnc(NCc4cccs4)c3c2)c1` is 1050 nM (active). For the compound `c1coc(-c2ccc3ncnc(NCc4cccs4)c3c2)c1`, the Potency is 1090 nM (active). As to `c1nc(NCCc2cnc[nH]2)c2cc(-c3ccoc3)ccc2n1`, the Potency is 840 nM (active).

With `CCOC(=O)c1ccc(-c2ccc3ncnc(NCc4ncc[nH]4)c3c2)o1`, the Potency is 790 nM (active). In the case of `Cc1ccc(CNc2ncnc3ccc(-c4ccoc4C)cc23)o1`, the Potency was 490 nM (active). Turning to `Cc1occc1-c1ccc2ncnc(NCCc3cnc[nH]3)c2c1`, the Potency is 740 nM (active). The figure for `Cc1nc(CNc2ncnc3ccc(-c4ccc5c(c4)OCO5)cc23)cs1` is 40 nM (active). In the case of `Cc1nc(CNc2ncnc3ccc(-c4ccoc4C)cc23)cs1` it was 850 nM (active); in that of `CN(Cc1ncc[nH]1)c1ncnc2ccc(-c3ccc4c(c3)OCO4)cc12`, 120 nM (active). The figure for `c1nc(NCC2CCOC2)c2cc(-c3ccc4c(c3)OCO4)ccc2n1` (stereo unspecified) is 29 nM (active). Turning to `c1nc(NCC2CCCC2)c2cc(-c3ccc4c(c3)OCO4)ccc2n1`, the Potency was 90 nM (active). The figure for `CCOC(=O)c1ccc(-c2ccc3ncnc(NCc4ccc(C)o4)c3c2)o1` is 230 nM (active); for `CCOC(=O)c1ccc(-c2ccc3ncnc(NCc4csc(C)n4)c3c2)o1` it is 810 nM (active). With `CCOC(=O)c1ccc(-c2ccc3ncnc(NCCc4cnc[nH]4)c3c2)o1`, the Potency is 250 nM (active).

On to `Cc1nc(CN(C)c2ncnc3ccc(-c4ccc5c(c4)OCO5)cc23)cs1`, for which the Potency is 11 nM (active). Take `O=C(O)c1ccc(-c2ccc3ncnc(NCCc4cnc[nH]4)c3c2)o1`: the Potency was 940 nM (active). The figure for `OCc1ccc(-c2ccc3ncnc(NCCc4cnc[nH]4)c3c2)o1` is 1290 nM (active).

These data come from PubChem BioAssay AID2710 (National Center for Advancing Translational Sciences (NCATS), 2010).
